Reference: PubChem BioAssay (NCI)
This is part of a sample that, as a whole, favours compounds with a hit. Of some 83,000 tested, about 20% had one in any assay.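 Treatment: one concentration, 48 hours, 96-well format. Scoring: percent growth, with anything below 10 considered active.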 Calls of active or inactive are those of the source.

How the values were obtained:
Test in all cases: NCI-60 one-dose screen, 48 h (100 = growth as untreated, 0 = no growth, -100 = all killed)
Details in all cases: 10 µM unless noted
EKVX NSCLC = system: EKVX NSCLC
SN12C renal = system: SN12C renal
UO-31 renal = system: UO-31 renal
TK-10 renal = system: TK-10 renal
ACHN renal = system: ACHN renal
CAKI-1 renal = system: CAKI-1 renal
CCRF-CEM leukemia = system: CCRF-CEM leukemia
MOLT-4 leukemia = system: MOLT-4 leukemia
SR leukemia = system: SR leukemia
RPMI-8226 leukemia = system: RPMI-8226 leukemia
OVCAR-8 ovarian = system: OVCAR-8 ovarian
OVCAR-4 ovarian = system: OVCAR-4 ovarian
SK-OV-3 ovarian = system: SK-OV-3 ovarian
IGROV1 ovarian = system: IGROV1 ovarian
OVCAR-3 ovarian = system: OVCAR-3 ovarian
HS 578T breast = system: HS 578T breast
NCI/ADR-RES ovarian = system: NCI/ADR-RES ovarian
T-47D breast = system: T-47D breast
A498 renal = system: A498 renal
OVCAR-5 ovarian = system: OVCAR-5 ovarian

Measured: growth

C#Cc1nc(C2=C(C)C(OC(=O)CCC(=O)O)CC2)cs1 (centres undefined)
inactive: EKVX NSCLC 99.2% | SN12C renal 101% | TK-10 renal 157% | ACHN renal 103% | CAKI-1 renal 101% | CCRF-CEM leukemia 93.9% | MOLT-4 leukemia 106% | SR leukemia 64.1% | RPMI-8226 leukemia 102% | OVCAR-8 ovarian 99.3% | OVCAR-4 ovarian 108% | SK-OV-3 ovarian 125% | OVCAR-3 ovarian 121% | HS 578T breast 92.5% | NCI/ADR-RES ovarian 89.7% | T-47D breast 98%
active: UO-31 renal -19.3% | IGROV1 ovarian 5.79%

C#Cc1nc(C2=C(C)C(=N\O)/C(=N/O)C2)cs1
inactive: EKVX NSCLC 95.7% | SN12C renal 98.2% | TK-10 renal 196% | ACHN renal 78.7% | CAKI-1 renal 93.7% | MOLT-4 leukemia 88% | SR leukemia 54.4% | RPMI-8226 leukemia 72.2% | OVCAR-8 ovarian 92.3% | OVCAR-4 ovarian 99% | SK-OV-3 ovarian 105% | OVCAR-3 ovarian 118% | HS 578T breast 86.7% | NCI/ADR-RES ovarian 38.5% | T-47D breast 82.6%
active: UO-31 renal -92.4% | IGROV1 ovarian -14.1%

NC(=O)c1cc(-c2ccc3ncnc(N4CCc5cc(F)c(Cl)cc54)c3c2)cnc1N
inactive: EKVX NSCLC 13.6% | SN12C renal 23.4% | UO-31 renal 22.3% | ACHN renal 23.1% | CAKI-1 renal 19.9% | CCRF-CEM leukemia 21% | SR leukemia 18.5% | OVCAR-8 ovarian 32.8% | OVCAR-5 ovarian 36.5% | OVCAR-4 ovarian 10.4% | SK-OV-3 ovarian 35.9% | NCI/ADR-RES ovarian 60.2%
active: A498 renal -68.3% | MOLT-4 leukemia -11.8% | RPMI-8226 leukemia -8.02% | IGROV1 ovarian -41.2% | OVCAR-3 ovarian 1.86% | HS 578T breast -7.69% | T-47D breast 0.0054%

NS(=O)(=O)c1ccc(Nc2nc(Nc3ccccc3)nc(-n3nc(-c4ccccc4)cc3-c3ccccc3)n2)cc1
inactive: EKVX NSCLC 40.3% | SN12C renal 41.2% | UO-31 renal 29.1% | TK-10 renal 108% | ACHN renal 15.3% | CAKI-1 renal 21% | CCRF-CEM leukemia 10.7% | OVCAR-5 ovarian 78.1% | OVCAR-4 ovarian 37.9% | SK-OV-3 ovarian 65.8% | IGROV1 ovarian 25.6% | OVCAR-3 ovarian 31.5% | HS 578T breast 64.6% | NCI/ADR-RES ovarian 45% | T-47D breast 36.9%
active: MOLT-4 leukemia 4.14% | SR leukemia 0.684% | RPMI-8226 leukemia 6.63%

O=C(N/N=C/c1ccco1)c1[nH]c2ccc(Br)cc2c1-c1ccccc1
inactive: EKVX NSCLC 37.9% | SN12C renal 38.1% | UO-31 renal 38.6% | TK-10 renal 98.7% | ACHN renal 29.3% | CAKI-1 renal 30.3% | CCRF-CEM leukemia 15.6% | MOLT-4 leukemia 15.8% | SR leukemia 11.2% | OVCAR-5 ovarian 36.7% | OVCAR-4 ovarian 58.5% | SK-OV-3 ovarian 36.1% | IGROV1 ovarian 18.5% | HS 578T breast 31.6% | NCI/ADR-RES ovarian 20.5% | T-47D breast 60.7%
active: RPMI-8226 leukemia 8.9% | OVCAR-8 ovarian 5.2%

Nc1nc(N)c2c(n1)NC(c1ccc(C(F)(F)F)cc1)CC(c1ccc(Nc3nc(NCCO)nc(Nc4ccc(Cl)cc4)n3)cc1)=N2 (centres undefined)
active: EKVX NSCLC -47.3% | SN12C renal -40.2% | UO-31 renal -48.6% | ACHN renal -90.2% | CAKI-1 renal -88.1% | CCRF-CEM leukemia -5.25% | MOLT-4 leukemia -15.2% | SR leukemia -31.7% | OVCAR-8 ovarian -26.1% | OVCAR-5 ovarian -88.7% | OVCAR-4 ovarian -9.44% | SK-OV-3 ovarian -26% | IGROV1 ovarian -67.7% | OVCAR-3 ovarian -20.9% | HS 578T breast -10.5% | NCI/ADR-RES ovarian -29.3%
inactive: TK-10 renal 91.1% | T-47D breast 36%

Cc1cc(C(NC(=O)CCCCCNc2cccc3c2C(=O)N(C2CCC(=O)NC2=O)C3=O)c2cccnc2)c(O)c2ncccc12 (centres undefined)
inactive: EKVX NSCLC 34.3% | SN12C renal 20.1% | UO-31 renal 18.7% | TK-10 renal 19.2% | ACHN renal 35.6% | SR leukemia 11.6% | RPMI-8226 leukemia 14.6% | OVCAR-8 ovarian 11.1% | OVCAR-5 ovarian 49.8% | OVCAR-4 ovarian 19.4% | SK-OV-3 ovarian 25.4% | OVCAR-3 ovarian 14.2% | NCI/ADR-RES ovarian 79.6% | T-47D breast 12.1%
active: CCRF-CEM leukemia -4.83% | MOLT-4 leukemia 1.29% | IGROV1 ovarian 9.13% | HS 578T breast 1.22%

Fc1ccc(-c2nc(C(Cl)Cl)nc3cc(-c4ccccc4)nn23)cc1
inactive: SN12C renal 42.5% | UO-31 renal 40.9% | TK-10 renal 30.3% | CCRF-CEM leukemia 29.9% | IGROV1 ovarian 20.4% | NCI/ADR-RES ovarian 17.8% | T-47D breast 44.3%
active: EKVX NSCLC 0.294% | ACHN renal -52.3% | A498 renal -42.7% | MOLT-4 leukemia 6.63% | SR leukemia 0.553% | RPMI-8226 leukemia 8.68% | OVCAR-5 ovarian -12.3% | OVCAR-4 ovarian -18.6% | SK-OV-3 ovarian -28.9% | OVCAR-3 ovarian -28.1% | HS 578T breast -7.41%

C#Cc1nc(C2=C(C)C(OC(C)=O)/C(=N/OC(C)=O)C2)cs1 (centres undefined)
active: EKVX NSCLC 9.96% | UO-31 renal -88.9% | ACHN renal -66% | CAKI-1 renal -50.2% | CCRF-CEM leukemia -39% | MOLT-4 leukemia -35.2% | SR leukemia -25.6% | RPMI-8226 leukemia -45.1% | OVCAR-4 ovarian -46% | SK-OV-3 ovarian -78.4% | IGROV1 ovarian -59% | OVCAR-3 ovarian -15.8% | HS 578T breast 4.76% | NCI/ADR-RES ovarian -5.63%
inactive: SN12C renal 86.6% | TK-10 renal 203% | OVCAR-5 ovarian 30.1% | T-47D breast 67%

COc1cc(/C=C/C(=O)c2ccc(F)cc2)ccc1Oc1nc(NCCO)nc(N2CCOCC2)n1
inactive: EKVX NSCLC 82.8% | SN12C renal 84.6% | UO-31 renal 61.2% | TK-10 renal 146% | ACHN renal 70.9% | CAKI-1 renal 71.9% | OVCAR-8 ovarian 86.1% | OVCAR-4 ovarian 88.4% | SK-OV-3 ovarian 113% | IGROV1 ovarian 70.6% | OVCAR-3 ovarian 98.8% | HS 578T breast 83.8% | NCI/ADR-RES ovarian 78.9% | T-47D breast 96.5%
active: MOLT-4 leukemia 6.59% | SR leukemia -0.24% | RPMI-8226 leukemia -1.38%

NS(=O)(=O)c1cccc(Nc2nc(SCC(=O)c3ccc([N+](=O)[O-])cc3)nc3ccccc23)c1
inactive: EKVX NSCLC 70.9% | SN12C renal 56.9% | UO-31 renal 40.5% | TK-10 renal 95.6% | ACHN renal 45.8% | CAKI-1 renal 27.6% | SR leukemia 17.5% | OVCAR-8 ovarian 24.1% | OVCAR-5 ovarian 108% | OVCAR-4 ovarian 43% | SK-OV-3 ovarian 73.5% | IGROV1 ovarian 16.6% | OVCAR-3 ovarian 36.5% | HS 578T breast 65.6% | NCI/ADR-RES ovarian 72.7% | T-47D breast 10.8%
active: MOLT-4 leukemia -6.08%

COc1cccc(-c2nn(-c3ccccc3)cc2-c2ccnc(N3CCN(C(=O)c4ccccc4)CC3)c2)c1
inactive: EKVX NSCLC 103% | SN12C renal 87.6% | UO-31 renal 72.3% | TK-10 renal 127% | ACHN renal 93% | A498 renal 66.9% | CCRF-CEM leukemia 52.9% | MOLT-4 leukemia 43.8% | SR leukemia 27.5% | RPMI-8226 leukemia 47.7% | OVCAR-8 ovarian 56.4% | OVCAR-5 ovarian 112% | OVCAR-4 ovarian 77.9% | SK-OV-3 ovarian 118% | IGROV1 ovarian 76% | HS 578T breast 100% | NCI/ADR-RES ovarian 43.4% | T-47D breast 50.3%

COc1cc(/C=C/C(=O)c2ccccc2)ccc1Oc1nc(NCCO)nc(N2CCOCC2)n1
inactive: EKVX NSCLC 95.5% | SN12C renal 97.3% | UO-31 renal 80.8% | TK-10 renal 124% | ACHN renal 98.4% | CAKI-1 renal 86.2% | CCRF-CEM leukemia 30.3% | MOLT-4 leukemia 71.3% | RPMI-8226 leukemia 54.5% | OVCAR-8 ovarian 99.1% | OVCAR-5 ovarian 108% | OVCAR-4 ovarian 109% | SK-OV-3 ovarian 99.3% | IGROV1 ovarian 100% | OVCAR-3 ovarian 124% | HS 578T breast 98% | NCI/ADR-RES ovarian 107% | T-47D breast 93.6%
active: SR leukemia 8.72%

COc1cc(N=Cc2sc(Nc3nccs3)nc2O)cc(OC)c1OC
inactive: EKVX NSCLC 82.2% | SN12C renal 94.7% | UO-31 renal 59% | TK-10 renal 224% | ACHN renal 86% | CCRF-CEM leukemia 72% | MOLT-4 leukemia 78.2% | SR leukemia 63.9% | RPMI-8226 leukemia 81.6% | OVCAR-4 ovarian 82.9% | SK-OV-3 ovarian 104% | IGROV1 ovarian 66% | OVCAR-3 ovarian 82.8% | HS 578T breast 80.5% | NCI/ADR-RES ovarian 78.4% | T-47D breast 89.3%

C=C1CC[C@H]2[C@@](C)(CCC3OC(c4ccc(OCc5cn(C6CC(OC(C)=O)C(OC(C)=O)C(COC(C)=O)O6)nn5)cc4)OC[C@]32C)[C@@H]1/C=C/C1=CCOC1=O (some centres undefined)
inactive: EKVX NSCLC 52.3% | SN12C renal 67.5% | UO-31 renal 57.7% | TK-10 renal 119% | ACHN renal 72.7% | CCRF-CEM leukemia 65.7% | MOLT-4 leukemia 62.1% | SR leukemia 51% | OVCAR-8 ovarian 81.8% | OVCAR-5 ovarian 97.4% | OVCAR-4 ovarian 72.7% | SK-OV-3 ovarian 103% | IGROV1 ovarian 89.2% | OVCAR-3 ovarian 81.9% | HS 578T breast 75.7% | NCI/ADR-RES ovarian 92.8% | T-47D breast 40%

COc1ccc(/C=N/NC(=O)c2[nH]c3ccc(Br)cc3c2-c2ccccc2)o1
active: OVCAR-8 ovarian -12.2%
inactive: EKVX NSCLC 37.8% | SN12C renal 43.3% | UO-31 renal 46.1% | TK-10 renal 94.5% | ACHN renal 28.1% | CAKI-1 renal 26.3% | CCRF-CEM leukemia 15.4% | MOLT-4 leukemia 17% | SR leukemia 17.7% | RPMI-8226 leukemia 12.5% | OVCAR-4 ovarian 68% | SK-OV-3 ovarian 38.1% | IGROV1 ovarian 19.7% | HS 578T breast 11.5% | NCI/ADR-RES ovarian 19.9% | T-47D breast 78.4%

COc1ccc(NC2=C(Cl)C(=O)C(C)=C(C)C2=O)cc1OC
inactive: EKVX NSCLC 74.3% | SN12C renal 88.9% | UO-31 renal 90.3% | TK-10 renal 170% | ACHN renal 91.4% | A498 renal 93.2% | CCRF-CEM leukemia 15.3% | MOLT-4 leukemia 40.1% | SR leukemia 84.5% | RPMI-8226 leukemia 88.7% | OVCAR-5 ovarian 103% | OVCAR-4 ovarian 22% | IGROV1 ovarian 39.7% | OVCAR-3 ovarian 95.6% | HS 578T breast 91.2% | T-47D breast 23.5%
